From PubChem
RGS8-Gao reg: modulates binding of RGS8 to human Galphao | P09471 | multiplexed bead flow cytometry; actives lie on both sides | response (percent of control binding), % at 10 µM | 0.34% of 220,000 active | AID 1423; in the data active = response below about 60% or above about 140%; inactive = in between;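 note: Galphao activated as the GDP aluminium fluoride complex binding bead-coupled RGS8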
GSH bead fluor: GSH bead compound fluorescence profile; 0.25% of 190,000 active; GSH beads flow cytometry, compound fluorescence 488/530 nm; stronger effect = higher value; fluorescence (KMESF) at 10 µM; in the data active = fluorescence above about 89;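 note: glutathione beads carrying GST-tagged Bcl family fusion proteins plus one bare bead set; values are compound well signal with DMSO vehicle wells as background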
Avidin bead fluor: avidin bead compound fluorescence profile. Avidin beads, compound fluorescence 488/530 nm, flow cytometry; stronger effect = higher value. fluorescence (KMESF) at 10 µM. 0.38% of 220,000 active. AID 1775; in the data active = fluorescence above about 47
RGS16-Gao: RGS16-Galphao interaction regulator (human). O15492+P09471. bead-based flow cytometry RGS16-Galphao binding, fluorescence; actives lie on both sides. binding response (% of control), % at 10 µM. 0.38% of 220,000 active. AID 1441;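 note: Galphao activated by GDP with aluminum fluoride before binding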
RGS7-Gao reg: human RGS7-Galphao interaction regulation. binding response (% of control), % at 10 µM. AID 1439. 0.35% of 220,000 active. Multiplexed bead flow cytometry, RGS7-Galphao binding; actives lie on both sides. P09471; in the data active = binding response below about 49% or above about 150%; inconclusive = no clear call, values can overlap the other calls; inactive = in between;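 note: fluorescent Galphao held in activated GDP-AlF4 state binding bead-coupled RGS7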
RGS4-Gao reg: modulates binding of RGS4 to human Galphao. binding response (% of control), % at 10 µM. Multiplexed bead flow cytometry; actives lie on both sides. P09471. 0.33% of 220,000 active; in the data active = binding response below about 49% or above about 150%; inactive = in between;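 note: fluorescent Galphao activated with aluminum fluoride binding bead-coupled RGS4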
RGS-Gao: regulators of human RGS4-Galphao interaction; shares compounds with RGS16-Gao; multiplexed bead flow cytometry, RGS–Galpha-o binding; RGS4–Galpha-o binding response, % at 10 µM; 99% of 1,600 active;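 note: fluorescently labeled Galpha-o bound to GDP with aluminium fluoride binding biotinylated RGS beads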
Avidin counter: counter-screen: compounds disrupting biotin binding to avidin beads. 1,700 tested, under 10 active. shares compounds with RGS16-Gao. inhibition, % at 10 µM. streptavidin beads, fluorescein-biotin binding, flow cytometry;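 active = inhibition above 50%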;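 note: median green fluorescence of gated singlet beads compared with DMSO control wells; 0% = DMSO wells and 100% = complete loss of bead fluorescence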
RGS8-Gao confirm: confirmation of regulators of human RGS8-Galphao interaction; shares compounds with RGS16-Gao; bead-based flow cytometry RGS8-Galphao binding, fluorescence; actives lie on both sides; binding response (% of control), % at 10 µM; 3% of 1,700 active; in the data active = binding response below about 72% or above about 130%; inactive = in between;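 note: Galphao activated as GDP AlF4 complex before binding bead RGS8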
RGS7-Gao single: confirmation of regulators of human RGS7-Galphao interaction; shares compounds with RGS16-Gao; bead-based flow cytometry RGS7-Galphao binding; actives lie on both sides; AID 1837; response (percent of control binding), % at 10 µM; 7.8% of 1,700 active; in the data active = response below about 75% or above about 130%; inactive = in between;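 note: fluorescent Galphao activated with GDP and aluminum fluoride binding bead-coupled RGS7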
RGS16-Gao conf: RGS16-Galphao interaction regulation, single point confirmation; shares compounds with RGS16-Gao; bead-based flow cytometry, RGS16-Galphao binding; actives lie on both sides; response (% of control binding), % at 10 µM; 4% of 1,700 active; in the data active = response below about 74% or above about 130%; inactive = in between;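 note: Galphao activated as the GDP aluminium fluoride complex binding bead-coupled RGS16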
RGS4-Gao single: RGS4-Galphao interaction regulation, single point confirmation. RGS4-Galphao binding, multiplexed bead flow cytometry; actives lie on both sides. binding response (% of control), % at 10 µM. 4% of 1,700 active. shares compounds with RGS16-Gao. AID 1840; in the data active = binding response below about 74% or above about 130%; inactive = in between
RGS19-Gao conf: RGS19-Galphao interaction regulation, single point confirmation | shares compounds with RGS16-Gao | bead-based flow cytometry RGS19-Galphao binding; actives lie on both sides | response (percent of control binding), % at 10 µM | 5% of 1,700 active; in the data active = response below about 50% or above about 160%; inactive = in between;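 note: 100% = no compound control and 0% = blank background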
* = called active by the depositor; i = inactive; ? = inconclusive; . = no result given; + = active, no number; [ ] = remark or other dose. Most compounds without a hit are left out; they make up all but 1.2% or so of the library. Unless noted, the rule behind the calls is not given here.

SMILES	RGS8-Gao reg	GSH bead fluor	Avidin bead fluor	RGS16-Gao	RGS7-Gao reg	RGS4-Gao reg	Avidin counter	RGS8-Gao confirm	RGS7-Gao single	RGS16-Gao conf	RGS4-Gao single	RGS19-Gao conf	others
CCCC(=O)Nc1cc(C(=O)O)ccc1Sc1ccccc1	101	12	23	98	107	105	.	.	.	.	.	.
CCOc1nc(NCCO)nc(Nc2cc(Cl)ccc2OC)n1	97	17	10	94	89	90	.	.	.	.	.	.
OC(c1ccc(Cl)cc1)C(O)c1nc2ccccc2[nH]1 (stereo not drawn)	141*[activator]	60	4	303	109	121	.	.	.	.	.	.	RGS-Gao=121*
Cc1cc(C)c2c(=O)n(CC(=O)Nc3cccc(F)c3)sc2n1	71	.	2	17*	?	83	0	67*	98	17*	85	24*	RGS-Gao=83*
Cc1ccc(OCc2nnc(SCC(=O)Nc3ccc4c(c3)OCO4)n2C)cc1	99	66	11	93	98	94	.	.	.	.	.	.
CCCCN=Cc1c(C)[nH]n(-c2ccccc2)c1=S	102	14	11	105	110	105	.	.	.	.	.	.
O=c1c2c3c(sc2nc(N2CCNCC2)n1CCc1ccccc1)CCCCC3	103	.	8	97	?	99	.	.	.	.	.	.
COc1ccc(N(CC(=O)NCc2cccs2)S(=O)(=O)c2c(C)n[nH]c2C)cc1	58*	16	6	14*	74	75	.	.	.	.	.	.	RGS-Gao=75*
CC1CCN(C(=O)c2ccc(NS(C)(=O)=O)cc2)CC1	.	48	.	.	.	.	1	101	104	101	102	88
O=C(Nn1c(-c2ccccc2)nc2ccccc2c1=O)c1cccs1	106	5	1	112	97	100	.	.	.	.	.	.
O=C(Nc1ccc(Oc2nnc(-c3ccccc3)c3ccccc23)cc1)c1ccccc1	105	9	15	109	106	110	.	.	.	.	.	.
CC1(C)Cc2c(sc(NC(=O)c3ccco3)c2C#N)CO1	2.6*	13	.	-105*	-35*	-105*	2	101	103	102	102	99
O=C(CNC(=O)c1ccccc1)Nc1cccc(C(F)(F)F)c1	193*[activator]	211*	560*	+[activator]	845*[activator]	762*[activator]	3	95	72*	85	83	64
CCCCc1c(C)nc2ccccc2c1SCCC(=O)O	102	68	9	103	99	104	.	.	.	.	.	.
O=C(C(=O)N1CCCc2ccccc21)N1CCCc2ccccc21	124	7	4	182*[activator]	103	105	-2	100	101	101	99	98	RGS-Gao=105*
Cc1ccc(NC(=O)c2ccc(OCc3c(C)noc3C)cc2)cc1	53*	.	1	27	?	23*	0	101	106	106	106	104
S=C(NCCc1ccccc1)NC1CC2CCC(C1)N2Cc1ccccc1 (stereo not drawn)	103	12	13	111	100	101	.	.	.	.	.	.
